# Laboratory results reported in the antibiotic and cytotoxicity screens of Wong et al. (2023).
# Among all 39,000 compounds or so, about 500 (1.3%) were called active. The sample as a whole holds a higher share of actives than the screen did.
# Tested on: S. aureus RN4220
# Assay: growth inhibition call (relative growth <= 0.2)
# Conditions: 50 µM
row,SMILES,growth inhibition call
1,C[C@@H]1CCCCO[C@@H](CN(C)Cc2ccncc2)[C@@H](C)CN([C@H](C)CO)C(=O)c2cc(NC(=O)Nc3ccc(F)cc3)ccc2O1,inactive
2,CC1CN(c2c(F)c(F)c3c(=O)c(C(=O)O)cn(C4CC4)c3c2F)CC(C)N1 (centres undefined),active
3,C[C@@H]1CN([C@H](C)CO)C(=O)c2cc(NC(=O)Nc3ccc4c(c3)OCO4)ccc2O[C@@H]1CN(C)Cc1ccc(C(F)(F)F)cc1,inactive
4,C[C@H]1CN([C@@H](C)CO)C(=O)c2cc(NC(=O)Nc3cccc4ccccc34)ccc2O[C@@H]1CN(C)Cc1ccc(-c2ccccc2)cc1,inactive
5,O=C(/C=C/c1cccc(-c2cn(CC(=O)N3CCC4(CC3)C(=O)NCN4c3ccccc3)nn2)c1)NO,inactive
6,Cc1ccc(S(=O)(=O)N(C)C[C@H]2OCCCC[C@H](C)Oc3ccc(NC(=O)Nc4c(C)noc4C)cc3C(=O)N([C@H](C)CO)C[C@@H]2C)cc1,inactive
7,Cc1noc(C)c1S(=O)(=O)Nc1ccc2c(c1)C(=O)N([C@@H](C)CO)C[C@@H](C)[C@@H](CN(C)C(=O)NC(C)C)O2,inactive
8,CNC[C@@H]1Oc2ccc(NS(=O)(=O)c3cn(C)cn3)cc2C(=O)N([C@@H](C)CO)C[C@@H]1C,inactive
9,C[C@@H](Oc1ccccc1Cl)c1nc2ccc(Cl)cc2[nH]1,active
10,C[C@@H]1CN([C@H](C)CO)C(=O)CCCn2nncc2CO[C@H]1CN(C)C(=O)Nc1ccnc(N2CCOCC2)c1,inactive
11,c1ccc(Nc2nc3c(ccc4ccccc43)s2)cc1,inactive
12,COc1ccc(C(C)C(=O)c2ccc(O)cc2O)cc1 (centres undefined),active
13,COCC(=O)Nc1ccc2c(c1)[C@H]1C[C@H](CC(=O)N3CCOCC3)O[C@H](CO)[C@H]1O2,inactive
14,COc1ccc(S(=O)(=O)Nc2ccc3c(c2)CC(=O)N([C@H](C)CO)C[C@H](C)[C@H](CN(C)Cc2ccc(Cl)c(Cl)c2)O3)cc1,inactive
15,CCCNC(=O)c1cc2c(c(-c3cccc(-c4cccc(F)c4)c3)n1)[C@H](CCO)N([S@@](=O)C(C)(C)C)C2,active
16,C[C@@H]1CCCCO[C@@H](CN(C)C(=O)Nc2ccc3c(c2)OCO3)[C@@H](C)CN([C@@H](C)CO)C(=O)c2cc(NC(=O)Nc3ccc(F)cc3)ccc2O1,inactive
17,CCCCCCOC(=O)/N=C(/N)c1ccc(NCc2nc3cc(C(=O)N(CCC(=O)OCC)c4ccccn4)ccc3n2C)cc1,inactive
18,Cc1noc(C)c1NC(=O)Nc1ccc2c(c1)C(=O)N([C@H](C)CO)C[C@@H](C)[C@H](CN(C)S(=O)(=O)c1cn(C)cn1)O2,inactive
19,C[C@@H]1CN([C@@H](C)CO)C(=O)c2cccc(NC(=O)Nc3ccc(C(F)(F)F)cc3)c2O[C@@H]1CN(C)C(=O)Nc1ccccc1,active
20,C[C@H](CO)N1C[C@H](C)[C@H](CN(C)C(=O)Nc2ccc(C(F)(F)F)cc2)Oc2ccc(NC(=O)Cn3cnnn3)cc2CC1=O,inactive
21,N=C(N)NCCC[C@@H](NC(=O)CC1(CC(=O)N2CCN([C@H]3c4ccccc4NC(=O)c4ccccc43)CC2)CCCC1)C(=O)NCCn1c(=O)n(-c2ccccc2)n(-c2ccccc2)c1=O,active
22,Cc1ccccc1[C@@H](c1ncccc1C)N(C)C(=O)C1CCN(CCOc2ccc3ccccc3c2)CC1,inactive

row,SMILES,growth inhibition call
1,COCCOC(=O)N1C(=O)[C@@]2(c3cc(C#Cc4ccc(OC)cc4)ccc31)[C@H](c1ccc(O)cc1)N1[C@H](c3ccccc3)[C@H](c3ccccc3)OC(=O)[C@H]1[C@@H]2C(N)=O,inactive
2,CCS(=O)(=O)N1CC[C@]2(CC1)CN([C@H](CO)c1c2c2ccc(cc2n1C)OC)C(=O)CN1CCOCC1,inactive
3,CO[C@@H]1[C@@H](OC(=O)c2ccc(C)[nH]2)[C@@H](O)[C@@H](Oc2ccc3c(c2C)OC(=O)[C@H](NC(=O)c2[nH]cc(CC(=O)Nc4cc5ccc(O[C@@H]6OC(C)(C)[C@H](OC)[C@@H](OC(=O)c7ccc(C)[nH]7)[C@H]6O)c(C)c5oc4=O)c2C)C3)CC1(C)C,inactive
4,CCc1nc2ccc(C(=O)NC3CCN(Cc4ccccc4)CC3)cn2c1N(C)Cc1cc2ccccc2s1,inactive
5,NC(Cc1c[nH]c2ccccc12)C(=O)O (centres undefined),inactive
6,Cc1ccc(S(=O)(=O)N(C)C[C@@H]2OCCCC[C@@H](C)Oc3ccc(NC(=O)Nc4ccc(F)cc4)cc3C(=O)N([C@H](C)CO)C[C@H]2C)cc1,inactive
7,COc1cccc(NC(=O)N[C@@H]2C=C[C@H](CC(=O)N3CCOCC3)O[C@H]2CO)c1,inactive
8,CO[C@@H]1CN(C)C(=O)c2cc(NC(=O)C3CC3)ccc2OC[C@@H](C)N(C(=O)Nc2ccc(C(F)(F)F)cc2)C[C@H]1C,inactive
9,Cc1noc(C)c1S(=O)(=O)Nc1ccc2c(c1)CC(=O)N([C@@H](C)CO)C[C@H](C)[C@H](CN(C)S(=O)(=O)c1ccccc1)O2,inactive
10,Cl.N=C(NN=Cc1ccc(Cl)cc1)NN=Cc1ccc(Cl)cc1,inactive
11,Cn1cnc(CCNC(=O)C[C@@H]2CC[C@H]3[C@@H](COC[C@@H](O)CN3C(=O)Nc3ccc(C(F)(F)F)cc3)O2)c1,active
12,COc1ccc2c3c(n(c2c1)C)[C@@H](CO)N(Cc1ccccc1)C[C@]13CCN(CC1)C(=O)c1ccccc1F,inactive
13,C[C@H]1CN([C@@H](C)CO)C(=O)c2c(c3ccccc3n2C)-c2ccccc2CO[C@@H]1CN(C)Cc1ccc(C(=O)O)cc1,inactive
14,O=C(CCc1cn(CC(=O)N2CCC3(CC2)C(=O)NCN3c2ccccc2)nn1)NO,active
15,CC(=O)O[C@H]1C[C@@]2(C)[C@@H](C[C@@H](O)[C@@H]3[C@@]4(C)CC[C@@H](O)[C@@H](C)[C@@H]4CC[C@@]32C)/C1=C(/CCC=C(C)C)C(=O)O,active
16,C[C@H](CO)N1C[C@H](C)[C@@H](CN(C)C(=O)CCN2CCCCC2)Oc2ncc(C#CCN(C)C)cc2C1=O,inactive
17,O=C(O)c1ccccc1-c1c2cc(I)c(=O)c(I)c-2oc2c(I)c(O)c(I)cc12,active
18,CS(=O)(=O)N1[C@@H]2c3ccc(-c4cccc(F)c4)c(=O)n3C[C@H]1[C@H](CO)[C@H]2C(=O)N1CCOCC1,inactive
19,C[C@@H]1CN([C@@H](C)CO)C(=O)c2cc(NC(=O)Nc3ccc(C(F)(F)F)cc3)ccc2O[C@@H](C)CCCCO[C@H]1CN(C)S(=O)(=O)c1cn(C)cn1,inactive
20,O=C(C[C@H]1CC[C@H]2[C@@H](COC[C@H](O)CN2C(=O)Nc2cccc(Cl)c2)O1)NCCCN1CCOCC1,inactive
21,C[C@@H]1CCCCO[C@@H](CN(C)Cc2ccncc2)[C@H](C)CN([C@H](C)CO)C(=O)c2cc(NC(=O)NC3CCCCC3)ccc2O1,inactive
22,CCCSc1nc(N[C@@H]2C[C@H]2c2ccc(F)c(F)c2)c2nnn([C@@H]3C[C@H](OCCO)[C@@H](O)[C@H]3O)c2n1,active
